Source: PubChem
tim10-1 inh = tim10-1 yeast growth inhibition. S. cerevisiae tim10-1 ts strain growth, BacTiter-Glo, 24 h. inhibition, % at 20 µM. 330,000 tested, 2.2% active. AID 463190;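 active = inhibition of at least 40%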;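 note: mutant grown at 25 °C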
tim23-1 inh = tim23-1 yeast growth inhibition | 330,000 tested, 1.3% active | inhibition, % at 20 µM | S. cerevisiae tim23-1 growth, BacTiter-Glo luminescence, 24 h | AID 463212;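 active = growth inhibition of the mutant yeast at or above 50%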;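 note: temperature-sensitive mutant grown at 25 °C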
V-ATPase pHluor = yeast V-ATPase proton transport regulation by pHLuorin | S. cerevisiae, pHLuorin cytosolic pH fluorescence | response, % at 10 µM | 350,000 tested, 0.37% active; in the data active = response mostly above about 7.3%, no sharp cut-off; inactive = mostly below about 5.4%; note: actives read high
SKKanGAS inh = blocks kanamycin growth of S. pyogenes SKKanGAS strain | BacTiter-Glo, 6 h | inhibition, % at 7.5 µM | 300,000 tested, 1.3% active | AID 1662;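 active = mean replicate score, as percent of positive control median, at least 50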;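 note: strain carries kanamycin resistance gene driven by streptokinase promoter and grows in 40 µg/ml kanamycin; loss of luminescence reflects streptokinase promoter inhibition or plain growth inhibition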
PfHsp90 set2 = growth inhibition of yeast expressing Plasmodium Hsp90 | 310,000 tested, 0.32% active | S. cerevisiae expressing PfHsp90, BacTiter-Glo ATP, 48 h; yeast lacking PDR1 and PDR3 efflux regulators | inhibition, % at 9.4 µM | AID 504621;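 active = every replicate shows inhibition above about 80%, whatever the replicate mean, limit read from the data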
TIM10 inh = TIM10 yeast growth inhibition; S. cerevisiae TIM10 strain growth, BacTiter-Glo luminescence, 24 h; inhibition, % at 10 µM; 330,000 tested, 1.4% active;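 active = inhibition of 40% or more at the single tested concentration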;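 note: wild-type TIM10 isogenic control strain grown at permissive 25 °C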
TIM10 conf = TIM10 yeast growth inhibition, confirmed; shares compounds with TIM10 inh; S. cerevisiae tim10 strain growth, BacTiter-Glo luminescence, 24 h; inhibition, % at 10 µM; 4,600 tested, 63% active;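 active = inhibition of yeast growth at or above a set limit in either of two replicates at 10 µM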; note: this counterscreen used the strain with wild-type TIM10
Each line names hits and unclear results; the compound was inactive in the other large screens (follow-up assays come after a bar, where shown). Shown are actives, neighbours in structure and some others; about 4.6% of the full set was active somewhere.

COc1ccc(S(=O)(=O)n2nc(OC(=O)c3ccc(C)cc3)cc2N)cc1	TIM10 inh 52.9 | TIM10 conf 34.6
O=C(CNc1ccc2ccccc2c1)N/N=C/c1ccc(OC(=O)/C=C/c2ccco2)cc1	TIM10 inh 40.5 | TIM10 conf 36.5
O=S(Cc1ccc(Br)cc1)Cc1nnc(SCc2c(Cl)cccc2Cl)n1-c1ccccc1 (stereo not drawn)	TIM10 inh 41.0 | TIM10 conf inactive
O=C(CCc1ccccc1)NNC(=O)c1ccc(Cl)cc1	none
Cn1c(C(=O)N2CCC(C(=O)NCc3ccccc3)CC2)cc2sccc21	none
O=[N+]([O-])c1ccc(-c2csc(N3CCc4ccccc4C3)n2)cc1	none
COc1ccc(S(=O)(=O)n2nc(OC(=O)c3ccccc3Br)cc2N)cc1	TIM10 inh 50.0 | TIM10 conf inactive
CC1CCN(C(=O)CCC(=O)Nc2nnc(C(F)(F)F)s2)CC1	none
Cc1ccc(C)c(OCCC(=O)N2CCN(S(=O)(=O)c3ccc([N+](=O)[O-])cc3)CC2)c1	TIM10 inh 53.1 (no result: SKKanGAS inh) | TIM10 conf inactive
CC(NC(=S)Nc1cccc(C(F)(F)F)c1)C(C)(C)C (stereo not drawn)	TIM10 inh 44.7 (no result: PfHsp90 set2) | TIM10 conf inactive
CC(C)(C)c1ccc(C(=O)NCC(=O)OCC(=O)N2CCCC2)cc1	none (no result: SKKanGAS inh)
COc1ccc(CC(=O)Oc2ccc(Cl)cc2Br)cc1S(=O)(=O)N1CCOCC1	none (no result: PfHsp90 set2)
CCCCSCc1nc2nc(Cl)c(Cl)nc2[nH]1	none (no result: tim10-1 inh, tim23-1 inh, SKKanGAS inh, PfHsp90 set2, TIM10 inh)
Oc1ccc(CN2CCc3ccccc3C2)c2cccnc12	SKKanGAS inh 82.8, TIM10 inh 41.2 | TIM10 conf inactive
N#CC1=C(N)SC(N)=C(C#N)C1CCc1ccccc1	TIM10 inh 70.3 | TIM10 conf inactive
COc1cccc2cc(-c3nc4ccccc4[nH]3)c(=O)oc12	TIM10 inh 54.1 | TIM10 conf 36.0
Cc1c(Cl)cccc1NC(=S)NCCC(C)C	TIM10 inh 49.2 | TIM10 conf 34.1
CCN(CC(=O)NCc1ccc(Cl)cc1)C(=O)c1oc2ccccc2c1C	none
COc1ccc(S(=O)(=O)N2CCOC2CNC(=O)C(=O)NCc2ccc3c(c2)OCO3)cc1 (stereo not drawn)	none
Cc1c(C(=O)NCc2cccnc2)oc2ccc(S(=O)(=O)N3CCCCCC3)cc12	TIM10 inh 42.5 (no result: PfHsp90 set2) | TIM10 conf inactive
O=C(Nc1ccc2nc(-c3ccco3)[nH]c2c1)c1ccco1	TIM10 inh 53.6 (no result: PfHsp90 set2) | TIM10 conf 36.9
O=C(NCc1ccc2[nH]c3c(c2c1)CCCC3)c1ccc(S(=O)(=O)N2CCCCC2)cc1	none
CC(c1ccccc1)n1cc(C(=O)NCc2cccnc2)nn1 (stereo not drawn)	TIM10 inh 51.3 | TIM10 conf inactive
CCOC(=O)C(c1ccccc1)C(Nc1ccc(F)cc1)c1ccccn1 (stereo not drawn)	none
COc1ccc(/C=C(\C#N)C(=O)c2cccn2C)cc1	none
O=C(COc1ccc(-c2nnc(N3CCCCC3)c3ccccc23)cc1)N1CCCCC1	TIM10 inh 42.3 | TIM10 conf inactive
C/C(=N\NC(=O)c1ccccc1Cl)c1ccccn1	none
Cc1ccc(C)c(NC(=O)c2ccccc2C(=O)c2ccccc2)c1	TIM10 inh 40.7 (no result: V-ATPase pHluor, PfHsp90 set2) | TIM10 conf inactive
COc1ccccc1C(=O)O/N=C1/CCCc2c1ccc(OC)c2[N+](=O)[O-]	none (no result: PfHsp90 set2)
O=C(COC(=O)CN1C(=O)C(=O)c2ccccc21)OCN1C(=O)c2ccccc2C1=O	TIM10 inh 47.5 | TIM10 conf inactive
C=C1CCN([C@@H](CC(C)C)C(=O)NCc2ccco2)S(=O)(=O)c2ccccc21	none (no result: PfHsp90 set2)
CC[C@]1(C(=O)OC)[C@H]2C(=O)N(C)C(=O)[C@H]2[C@H]2CN(C)C(=NC3CCCCC3)N21	none (no result: SKKanGAS inh)
CCOC(=O)c1sc(NCc2ccco2)c(-c2nc3ccccc3s2)c1N	none
O=C(CN1CCN(C(=O)CN2C(=O)NC3(CCCC3)C2=O)CC1)Nc1cccc(F)c1	none (no result: SKKanGAS inh)
O=C(C=Cc1ccccn1)c1ccccc1	none (no result: tim10-1 inh, tim23-1 inh, SKKanGAS inh, TIM10 inh)
NNC(=O)Nc1cccc(C(F)(F)F)c1	none (no result: PfHsp90 set2)
CCCCn1c(=O)c(CCC(=O)O)nc2ccccc21	none
CCn1c(O)c(/C=C2\C=Nc3ccccc32)sc1=O	TIM10 inh 44.3 | TIM10 conf inactive
CCCCCC(=O)Nc1ccc(-c2csc(N)n2)cc1	TIM10 inh 43.0 (no result: PfHsp90 set2) | TIM10 conf inactive
Clc1cnc(N/N=C/c2cccs2)c(Cl)c1	none
CC(=O)c1sc(NC(=O)c2ccccc2)nc1-c1ccccc1	none
C=C(CCC(=O)c1ccccc1)C(=O)c1ccccc1	none (no result: tim10-1 inh, tim23-1 inh, TIM10 inh)
COc1ccc(CCNC(=O)c2c(O)c3ccccc3[nH]c2=O)cc1OC	none
COC(=O)c1cccc(NC(=O)NC23CC4CC(CC(C4)C2)C3)c1	TIM10 inh 48.3 | TIM10 conf 38.4
O=C(COc1ccc(/C=N/NC(=O)C(=O)N2CCCCCC2)cc1)Nc1ccccc1Cl	none (no result: tim10-1 inh, tim23-1 inh, TIM10 inh)
CCn1c(C)cc(/C=C2/SC(=S)NC2=O)c1C	TIM10 inh 44.4 | TIM10 conf inactive
COc1ccc(CCNC(=O)/C(C#N)=C/c2cccc(OCc3ccccc3)c2)cc1OC	none
C[C@@H](NC(=O)/C(C#N)=C/c1ccc(O)c(O)c1)c1ccccc1	none (no result: SKKanGAS inh)
CCOC(CNC(=O)Cn1nc(C)c2ccccc21)OCC	none
COc1ccc(/C=N/NC(=O)C(=O)N2CCCCCC2)cc1O	none
O=C1C=C(O)c2c(O)cc(O)c(O)c2C1=O	none
Cn1c(Cl)c(C(=O)Nc2ccccc2)c2ccccc21	TIM10 inh 51.1 (no result: SKKanGAS inh) | TIM10 conf 56.9
CN1/C(=C\C(=O)c2ccccc2Cl)c2ccccc2CC1(C)C	none
CCC(C)n1c(SCC(=O)Nc2cc(C(C)(C)C)nn2-c2ccccc2)nc2ccccc2c1=O (stereo not drawn)	TIM10 inh 40.7 | TIM10 conf inactive
COc1cc(CC(=O)N2CCN(S(=O)(=O)c3ccc(C)cc3)CC2)cc(OC)c1OC	none (no result: SKKanGAS inh)
c1csc(C2C3=C(Nc4ncnn42)c2ccccc2OC3)c1 (stereo not drawn)	TIM10 inh 43.0 | TIM10 conf inactive
O=C1COc2ccc(-c3csc(=Nc4ccc(OC(F)F)cc4)n3CC3CCCO3)cc2N1 (stereo not drawn)	TIM10 inh 40.3 (no result: PfHsp90 set2) | TIM10 conf 38.4
O=C(Nc1ccc2nn(-c3ccccc3)nc2c1)c1ccco1	TIM10 inh 54.2 | TIM10 conf 50.5
